Experiment [1] can be described thus: NCI Yeast Anticancer Drug Screen. Data for the rad50 strain (AID 155).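 Also: 0% = growth of vehicle-only cultures of the same strain.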 The settings on record: S. cerevisiae rad50 strain growth inhibition, stronger effect = higher value. In short, it runs like this:
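Yeast carrying a defined DNA repair defect were exposed to test compounds, and growth was compared with vehicle-treated controls to give percent inhibition.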

A short description of experiment [2]: NCI Yeast Anticancer Drug Screen. Data for the mec2-1 strain (AID 157). The settings on record: S. cerevisiae mec2-1 strain, stronger effect = higher value. An outline of the steps: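 Yeast mec2-1 mutant treated with compound. Readout: growth inhibition vs vehicle controls.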
Experiment [3] is described as follows: NCI Yeast Anticancer Drug Screen. Data for the sgs1 mgt1 strain (AID 161).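 Also: 0% = growth of cultures given vehicle only.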 Particulars: S. cerevisiae sgs1 mgt1 strain, stronger effect = higher value. In short, it runs like this: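 Read-out: growth inhibition vs vehicle controls. Cells: mutant yeast strain deficient in DNA damage repair.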
Experiment [4] is described as follows: NCI Yeast Anticancer Drug Screen. Data for the cln2 rad14 strain (AID 165).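 Also: 0% = growth equal to vehicle treated cultures.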 Particulars: S. cerevisiae cln2 rad14 strain, stronger effect = higher value. In short, it runs like this:
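cln2 rad14 yeast strain; compound exposure; growth inhibition read vs vehicle controls.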

Experiment [5] in a line: NCI Yeast Anticancer Drug Screen. Data for the bub3 strain (AID 167). Particulars: S. cerevisiae bub3 mutant strain, stronger effect = higher value. In short, it runs like this:
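Compounds were applied to a genetically altered yeast strain carrying a cell-cycle control defect. Growth inhibition was scored against vehicle-treated controls.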

A short description of experiment [6]: NCI Yeast Anticancer Drug Screen. Data for the mlh1 rad18 strain (AID 175). Particulars: S. cerevisiae mlh1 rad18 strain growth inhibition, stronger effect = higher value. In short, it runs like this:
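Yeast w/ defined DNA-repair lesions; compound exposure; growth vs vehicle controls → % inhibition.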

The mark [7] stands for this setting: at 5.0 µM (retest, dose inferred, filed as 0.5).
Setting [8] is: at 50.0 µM (retest, dose inferred, filed as 5.0).

SMILES strings stand for the structures. Values joined by “and” are separate entries in the source; they are usually repeats but may differ in a detail not shown here. Identical values can stand only once. This is part of a sample that, as a whole, favours compounds with a hit. Of some 79,000 tested, about 15% had one in any assay. Values without a mark were called inactive. Active and inactive are the calls of the source. Rule as the data show it: active = growth inhibition above about 70%; inactive = the rest.

`O=[N+]([O-])c1cc([N+](=O)[O-])c2cccnc2c1O`: the growth inhibition was -4% in experiment [1] (setting [7]); 3% in experiment [1] (setting [8]); 98.6% (active) in experiment [1] (at 50.0 µM); -10% in experiment [2] (setting [7]); -10% in experiment [2] (setting [8]); 98.3% (active) in experiment [2] (at 50.0 µM). For the same compound, the growth inhibition in experiment [3] (setting [7]) was -3%; in experiment [3] (setting [8]), 11%; in experiment [3] (at 50.0 µM), 97.5% (active); in experiment [4] (setting [7]), 2%; in experiment [4] (setting [8]), -2%; in experiment [4] (at 50.0 µM), 94.3% (active). Further, the growth inhibition in experiment [5] (setting [7]) is -7%; in experiment [5] (setting [8]), -11%; in experiment [5] (at 50.0 µM), 98% (active); in experiment [6] (setting [7]) it was -4%; in experiment [6] (setting [8]), -7%; in experiment [6] (at 50.0 µM), 96.8% (active).

As to `CN(C)C(=S)[S][Sb]([c]1ccccc1)[c]1ccccc1`, the growth inhibition in experiment [1] (setting [7]) was 97% (active); in experiment [1] (setting [8]) it was 99% (active); in experiment [1] (at 50.0 µM), 70.6% (active); in experiment [2] (setting [7]), 99% (active); in experiment [2] (setting [8]) it was 99% (active); in experiment [2] (at 50.0 µM) it was 83.5% (active). The growth inhibition was 93% (active) in experiment [3] (setting [7]); 99% (active) in experiment [3] (setting [8]); 90.3% (active) in experiment [3] (at 50.0 µM); 89% (active) in experiment [4] (setting [7]); 97% (active) in experiment [4] (setting [8]); 57.1% in experiment [4] (at 50.0 µM). Besides, the growth inhibition in experiment [5] (setting [7]) was 98% (active); in experiment [5] (setting [8]) it was 75% (active); in experiment [5] (at 50.0 µM), 98.3% (active); in experiment [6] (setting [7]) it was 99% (active); in experiment [6] (setting [8]), 99% (active); in experiment [6] (at 50.0 µM) it was 90.5% (active).

For `CCN(CC)C1CC(O[C@H]2C[C@](O)(C(=O)CO)Cc3c(O)c4c(c(O)c32)C(=O)c2c(OC)cccc2C4=O)OC(C)C1O` (some centres undefined), the growth inhibition is 98% (active) in experiment [1] (setting [7]); 98% (active) in experiment [1] (setting [8]); 99.2% (active) in experiment [1] (at 50.0 µM); 99% (active) in experiment [2] (setting [7]); 99% (active) in experiment [2] (setting [8]); 99.3% (active) in experiment [2] (at 50.0 µM). Moreover, the growth inhibition was 99% (active) in experiment [3] (setting [7]); 99% (active) in experiment [3] (setting [8]); 99.5% (active) in experiment [3] (at 50.0 µM); 97% (active) in experiment [4] (setting [7]); 98% (active) in experiment [4] (setting [8]); 98.8% (active) in experiment [4] (at 50.0 µM). The growth inhibition in experiment [5] (setting [7]) was 98% (active); in experiment [5] (setting [8]) it was 99% (active); in experiment [5] (at 50.0 µM), 99% (active); in experiment [6] (setting [7]), 98% (active); in experiment [6] (setting [8]) it was 96% (active); in experiment [6] (at 50.0 µM), 99.3% (active).

`COc1ccc(CC2C(=O)NC(C)C(=O)N(C)C3C(=O)N(C)C(Cc4ccc(O)c(c4)Oc4ccc(cc4)C3O)C(=O)NC(C)C(=O)NC(C)C(=O)N2C)cc1` (centres undefined): the growth inhibition in experiment [1] (setting [7]) is -8%; in experiment [1] (setting [8]), 80% (active); in experiment [1] (at 50.0 µM), 75.9% (active); in experiment [2] (setting [7]) it was 29%; in experiment [2] (setting [8]), 69%; in experiment [2] (at 50.0 µM), 47.5%. Further, the growth inhibition in experiment [3] (setting [7]) is 12%; in experiment [3] (setting [8]), 63%; in experiment [3] (at 50.0 µM), 54.3%; in experiment [4] (setting [7]), 27%; in experiment [4] (setting [8]), 88% (active); in experiment [4] (at 50.0 µM), 84.5% (active). The growth inhibition in experiment [5] (setting [7]) is 19%; in experiment [5] (setting [8]) it was 81% (active); in experiment [5] (at 50.0 µM) it was 65.4%; in experiment [6] (setting [7]), 10%; in experiment [6] (setting [8]) it was 87% (active); in experiment [6] (at 50.0 µM), 63%.

`Oc1c(Cl)cc(-c2cc(Cl)c(O)c(Cl)c2)cc1Cl`: the growth inhibition in experiment [1] (setting [7]) is 95% (active); in experiment [1] (setting [8]) it was 94% (active); in experiment [1] (at 50.0 µM) it was 84.2% (active); in experiment [2] (setting [7]) it was 96% (active); in experiment [2] (setting [8]), 97% (active); in experiment [2] (at 50.0 µM), 89% (active). Further, the growth inhibition in experiment [3] (setting [7]) is 89% (active); in experiment [3] (setting [8]), 97% (active); in experiment [3] (at 50.0 µM), 89.7% (active); in experiment [4] (setting [7]) it was 57%; in experiment [4] (setting [8]), 98% (active); in experiment [4] (at 50.0 µM) it was 87.6% (active). The growth inhibition in experiment [5] (setting [7]) was 92% (active); in experiment [5] (setting [8]) it was 96% (active); in experiment [5] (at 50.0 µM), 86.7% (active); in experiment [6] (setting [7]) it was 99% (active); in experiment [6] (setting [8]), 99% (active); in experiment [6] (at 50.0 µM), 84.9% (active).

`CCC[CH2][Sn]([Cl])([CH2]Cl)[CH2]CCC`: the growth inhibition was 97% (active) in experiment [1] (setting [7]); 99% (active) in experiment [1] (setting [8]); 99% (active) in experiment [1] (at 50.0 µM); 99% (active) in experiment [2] (setting [7]); 100% (active) in experiment [2] (setting [8]); 99.2% (active) in experiment [2] (at 50.0 µM). The growth inhibition is 98% (active) in experiment [3] (setting [7]); 99% (active) in experiment [3] (setting [8]); 99.4% (active) in experiment [3] (at 50.0 µM); 98% (active) in experiment [4] (setting [7]); 98% (active) in experiment [4] (setting [8]); 99.3% (active) in experiment [4] (at 50.0 µM). In addition, the growth inhibition is 98% (active) in experiment [5] (setting [7]); 99% (active) in experiment [5] (setting [8]); 99.3% (active) in experiment [5] (at 50.0 µM); 99% (active) in experiment [6] (setting [7]); 99% (active) in experiment [6] (setting [8]); 99.2% (active) in experiment [6] (at 50.0 µM).

On to `CN(CCC(N)CC(=O)NC1C=CC(n2ccc(N)nc2=O)OC1C(=O)O)C(=N)N` (centres undefined), for which the growth inhibition in experiment [1] (setting [7]) was 48%; in experiment [1] (setting [8]), 95% (active); in experiment [1] (at 50.0 µM), 91.8% (active); in experiment [2] (setting [7]), 86% (active); in experiment [2] (setting [8]) it was 98% (active); in experiment [2] (at 50.0 µM) it was 92.8% (active) and 93.4% (active). For the same compound, the growth inhibition in experiment [3] (setting [7]) was 42%; in experiment [3] (setting [8]) it was 90% (active); in experiment [3] (at 50.0 µM), 90.9% (active); in experiment [4] (setting [7]), 88% (active); in experiment [4] (setting [8]), 97% (active); in experiment [4] (at 50.0 µM) it was 90% (active) and 90.2% (active). Besides, the growth inhibition in experiment [5] (setting [7]) is 68%; in experiment [5] (setting [8]), 96% (active); in experiment [5] (at 50.0 µM), 91% (active) and 92% (active); in experiment [6] (setting [7]) it was 72% (active); in experiment [6] (setting [8]) it was 97% (active); in experiment [6] (at 50.0 µM) it was 90.6% (active) and 90.7% (active).

As to `O=C1c2ccccc2[Se](=O)N1c1ccccc1` (centres undefined), the growth inhibition in experiment [1] (setting [7]) is 50%; in experiment [1] (setting [8]) it was 96% (active); in experiment [1] (at 50.0 µM), 93.1% (active); in experiment [2] (setting [7]), 61%; in experiment [2] (setting [8]), 99% (active); in experiment [2] (at 50.0 µM), 93.9% (active). The growth inhibition in experiment [3] (setting [7]) is 23%; in experiment [3] (setting [8]) it was 96% (active); in experiment [3] (at 50.0 µM), 93% (active); in experiment [4] (setting [7]), 45%; in experiment [4] (setting [8]), 98% (active); in experiment [4] (at 50.0 µM), 91.7% (active). Moreover, the growth inhibition in experiment [5] (setting [7]) was 72% (active); in experiment [5] (setting [8]) it was 99% (active); in experiment [5] (at 50.0 µM) it was 90.8% (active); in experiment [6] (setting [7]) it was 83% (active); in experiment [6] (setting [8]), 98% (active); in experiment [6] (at 50.0 µM), 90.8% (active).

Source of the values: PubChem BioAssay (NCI).
